Tgondii IFNg: T. gondii growth inhibition under IFN-gamma; Toxoplasma gondii growth in IFN-gamma-treated host cells; hits give low values; activity change, negative = inhibition, % (no concentration beside the values); 69,000 compounds, 3.8% hits; AID 1259416; in the data active = activity change below about -70%, passing the limit was not always enough;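 also: host cells are HeLa cells infected with Toxoplasma gondii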
* = called active by the depositor; ! = not active in a repeat. The full list was thinned out, with hits kept by preference.

For CC(C)(C)NCC(O)COc1ccccc1C(=O)CCc1ccccc1 (configuration not stated) the results were Tgondii IFNg -30.
`CC/C(=C(/CC)c1ccc(O)cc1)c1ccc(O)cc1` gave Tgondii IFNg -51.
CCCCOc1cc(CC2CNC(=O)N2)ccc1OC (configuration not stated) was read as Tgondii IFNg -72*!.
For COc1cc([C@@H]2c3cc4c(cc3[C@@H](O[C@@H]3O[C@@H]5CO[C@@H](C)O[C@H]5[C@H](O)[C@H]3O)[C@H]3COC(=O)[C@H]23)OCO4)cc(OC)c1O the results were Tgondii IFNg -80*.
OCCN1CCN(CC/C=C2/c3ccccc3Sc3ccc(Cl)cc32)CC1 was read as Tgondii IFNg -74*.
For COc1cc(OC)cc(C(=O)N2CCC3(CC2)Nc2ccc(Cl)cc2-n2cccc23)c1 the results were Tgondii IFNg -9.
For COCCN1Cc2ccnn2CC(C(=O)Nc2nc(C)cs2)C1 (configuration not stated) the results were Tgondii IFNg 4.
`COc1ccc(CN2CCOCC3(CC(Cn4cnnc4)CO3)C2)cc1` (configuration not stated) gave Tgondii IFNg -1.
For Clc1ccc(-c2nc(NC3CCCC3)c3ccccc3n2)cc1 the results were Tgondii IFNg 55.
For Cc1nc2c(c3c1[nH]c1ccccc13)C(=O)CC(C)(C)C2 the results were Tgondii IFNg -15.
O=c1c2ccccc2oc2ccc(Cl)cc12 was read as Tgondii IFNg 150.
For CSc1nc(N)nc(COc2ccccc2Cl)n1 the results were Tgondii IFNg 47.
CS(=O)(=O)N1CCOCC2(CCN(Cc3nccs3)C2)C1 (configuration not stated) was read as Tgondii IFNg 2.
CCCCN(CC)C(=O)c1ccc(-c2nc(CN3CCN(c4ccccc4)CC3)c(C)o2)cc1 was read as Tgondii IFNg -69.
Screening Cc1nc(N2CCCC2)nc2c1CCN(S(=O)(=O)c1ccccc1)CC2 returned Tgondii IFNg -49.
For Cc1c2oc3c(C)ccc(C(=O)OC(C)C4NC(=O)C(C(C)C)N(C)C(=O)CN(C)C(=O)C5CCCN5C(=O)C(C(C)C)NC4=O)c3nc-2c(C(=O)OC(C)C2NC(=O)C(C(C)C)N(C)C(=O)CN(C)C(=O)C3CCCN3C(=O)C(C(C)C)NC2=O)c(N)c1=O (configuration not stated) the results were Tgondii IFNg -83*.
Cn1c(CCC(=O)NC2CCC(n3cnnc3)CC2)nc2cccnc21 (configuration not stated) was read as Tgondii IFNg 11.
NC(=S)N=Nc1c(O)n(Cc2ccccc2)c2ccccc12 was read as Tgondii IFNg -103*.
`COc1ccc2[nH]c(-c3nc(CCN(C)C(=O)c4ccncc4)no3)cc2c1` gave Tgondii IFNg 102.
`CCC1CCCCN1CCCNC(=O)C1=C(C)C(=O)OC12CCN(CC)CC2` (configuration not stated) gave Tgondii IFNg 151.
`O=C(c1cc2cccnc2n(Cc2ccc(Cl)cc2)c1=O)N1CCN(c2ccccc2)CC1` gave Tgondii IFNg -4.
For COCC(=O)O[C@]1(CCN(C)CCCc2nc3ccccc3[nH]2)CCc2cc(F)ccc2[C@@H]1C(C)C the results were Tgondii IFNg -72*.
`COc1cccc(COC2CN(CC(C)C)C(=O)CN(C(=O)C3CC(=O)Nc4ccccc43)C2)c1` (configuration not stated) gave Tgondii IFNg 4.
CCOC(=O)c1cncc(C#CC(C)(C)O)c1 was read as Tgondii IFNg 16.
Screening CC1N(CCN(C)C)C(=O)COC12CCN(Cc1cnn(C)c1)CC2 (configuration not stated) returned Tgondii IFNg 4.
`CN(C)C(=O)COCC1CC2(CCN(Cc3cnn(C)c3)CC2)CO1` (configuration not stated) gave Tgondii IFNg -32.
CCn1c(=O)c(C(=O)Nc2nc(C)cc(C)n2)c(O)c2ccccc21 was read as Tgondii IFNg 35.
Screening Cn1nc(C(C)(C)C)cc1C(=O)Nc1c(-c2ccccc2)c(C(F)(F)F)nn1C returned Tgondii IFNg -95*.
For O=c1cc(CN2CCCC2)nc2n1CCCN(Cc1ccoc1)C2 the results were Tgondii IFNg -29.
Cc1nc(N2CCCC2)nc2c1CCN(c1ncccn1)CC2 was read as Tgondii IFNg 353.
Screening O=C(CN1C(=O)c2cccc3cccc(c23)C1=O)OCCCc1ccncc1 returned Tgondii IFNg -73*.
`c1c(CN2CCC(N3CCSCC3)CC2)nn2c1CNCC2` gave Tgondii IFNg -1.
`CCOCc1ncn2c1CN(S(=O)(=O)c1cccs1)CCC2` gave Tgondii IFNg -3.
Screening COc1cc(N)ccc1-n1nc(C)cc1C returned Tgondii IFNg 5.
`Cc1onc(-c2ccccc2)c1NC(=O)Nc1ccc(-n2ccc(C(F)(F)F)n2)cc1` gave Tgondii IFNg -13.
COC1CN(Cc2ccc(-c3ccccc3)cc2)CC(=O)N(Cc2cccnc2)C1 (configuration not stated) was read as Tgondii IFNg 8.
For O=C(c1ccccc1Br)N1CCc2c([nH]c3ccccc23)C1c1ccc(Cl)cc1 (configuration not stated) the results were Tgondii IFNg 358.
Screening COc1ccc(OC)c(CN2CCN(c3cc(OC)ncn3)CC2)c1 returned Tgondii IFNg 40.
Screening COc1ccc2c(c1)NC1(CCN(S(=O)(=O)c3ccc(OC)c(Cl)c3)CC1)c1cccn1-2 returned Tgondii IFNg -4.
`CC1CCN(S(=O)(=O)c2ccc3c(c2)CCC(=O)N3CC(=O)N2CCCCC2C)CC1` (configuration not stated) gave Tgondii IFNg -10.
For CC(C)c1ccc2c(c1)CCC1C(C)(C(N)=O)CCCC21C (configuration not stated) the results were Tgondii IFNg -72*.
`Cc1nc(-c2cccc(F)c2)sc1CCNC(=O)c1ccc(C(C)(C)C)cc1` gave Tgondii IFNg -43.
Cc1ncc(CN2CCC3(CC2)CC(NC(=O)N(C)C)CCO3)[nH]1 (configuration not stated) was read as Tgondii IFNg 5.
`CCOc1cccc(C2c3[nH]c4ccccc4c3CCN2C(=O)c2cccc(N(C)C)c2)c1` (configuration not stated) gave Tgondii IFNg 408.
`Cc1onc(-c2ccccc2)c1CNC(=O)Nc1csc2ccccc12` gave Tgondii IFNg -98*.
`CCN(CC)c1ncnc2c1cnn2CC(=O)NCc1cccc(C(F)(F)F)c1` gave Tgondii IFNg 146.
Screening O=C(c1cccs1)N1CC2CN(Cc3cccc(F)c3)CC2C1 (configuration not stated) returned Tgondii IFNg -12.
C=CCN1CCN(C)C2(CCN(Cc3cnn(C)c3)CC2)C1=O was read as Tgondii IFNg 36.
For CCCN1C(=O)CCc2cc(NC(=O)c3cccc(C#N)c3)ccc21 the results were Tgondii IFNg -17.
Cc1ccnc(-n2cccc2CN2CCCN(C(=O)C3CCC3)CC2)c1 was read as Tgondii IFNg -10.
Screening CN(C)CCCN1c2ccccc2Sc2ccccc21 returned Tgondii IFNg -22.
O=C(Cn1nnc(-c2ccccc2)n1)NCc1cc(Cl)c2c(c1)OCCCO2 was read as Tgondii IFNg 3.
COc1nccnc1-c1c[nH]c2ccc(C)cc12 was read as Tgondii IFNg 138.

Screening data (PubChem)
